# The list is a sample of the results.
# aSyn UTR act: Activators working through SNCA 5'UTR binding (MLPCN); alpha-synuclein 5'UTR reporter, activators screen; activity score, % (tested at 7.5 µM), hits read low; 300,000 compounds, 7.1% hits; AID 1814; in the data active = activity score below about -60%
# * marks the source's active call; other numbers are inactive results.
SMILES,aSyn UTR act
Cc1ccsc1C(=O)OCc1csc(-c2ccccc2)n1,-99.0*
Cc1cc(C)n(-c2nc(-c3cccc(Cl)c3)cs2)n1,-101.7*
Cn1c2ccc(Br)cc2c2nnc(SCC(=O)O)nc21,62.0
COc1cc(N=Nc2ccc3ccccc3c2)ccc1O,-144.2*
O=C(Nc1nc2ccccc2s1)c1cccc(S(=O)(=O)N2CCc3ccccc32)c1,-64.5*
CC(=O)c1ccc(NC(=O)c2cnn3ccccc23)cc1,78.9
CN(C)Cc1c(C(=O)Nc2ccccc2)[nH]c2ccccc12,-76.2*
CC(C)c1[nH]nc2c1C(c1ccco1)C(C#N)=C(N)O2 (stereo not drawn),-133.3*
O=C(O)c1ccc(/C=N/Nc2ccc(C(F)(F)F)cn2)cc1,-172.2*
CCNC(=O)Nc1nc2ccccc2s1,-96.8*
O=c1cc(-c2ccc(O)cc2)oc2cc(O)cc(O)c12,-269.3*
O=C(COC(=O)Cn1cnc2ccccc21)Nc1cc2c(cc1Cl)C(=O)c1ccccc1C2=O,-161.7*
Clc1ccccc1-c1csc(Nc2cccnc2)n1,-71.5*
COc1cc(/C=N\Nc2nc3ccccc3o2)cc(OC)c1OC,-186.4*
Cc1ccc(N2C(=O)c3cccc4c(N)ccc(c34)C2=O)c2cccnc12,99.8
O=C(/C=C/Nc1cccc(C(F)(F)F)c1)c1ccco1,-173.9*
Cc1cc(C)c(-c2nc3ccccc3s2)[nH]1,-190.2*
O=C(CCS(=O)(=O)c1ccccc1)N1CCN(c2ccc(F)cc2)CC1,-79.5*
O=C(Nc1ccc(Cl)cc1)c1sccc1-n1cccc1,-65.9*
C=CCSc1ncc(C(=O)OCC)c(N)n1,-101.4*
Nc1cccc(-c2cnc3ccccc3n2)c1,-98.8*
COc1ccccc1CCC(=O)Nc1ncc(C)s1,-82.5*
CC(C)[C@H](NC(=O)c1ccccc1Cl)C(=O)Nc1nc(-c2ccccn2)cs1,63.6
CCOc1ccc(-c2cc(C(=O)NCCCn3ccnc3)c3cc(Br)ccc3n2)cc1,60.3
COc1cccc(/C=N/Nc2c(Cl)cncc2Cl)c1O,-119.9*
SMILES,aSyn UTR act
COc1cccc(Nc2nc(-c3cccnc3)cs2)c1,-173.1*
Cc1ccc2[nH]c3c(NCCCN4CCCC4=O)ncnc3c2c1,-77.1*
Cn1nccc1C(=O)N/N=C/c1c(O)ccc2ccccc12,91.5
O=C(NNC(=S)Nc1ccccc1)c1cccc(Br)c1,-94.9*
Cc1oncc1-c1csc(-c2ccccc2)n1,-82.0*
c1ccc(CNc2ncnc3c2oc2ccccc23)nc1,-171.4*
O=C1CC(c2ccc3c(c2)OCO3)Sc2nc3ccccc3n21 (stereo not drawn),-159.8*
CCOc1cccc(-c2cc(C(=O)NN)[nH]n2)c1,-63.6*
CC(C)NC(=O)c1cc(-c2ccc3c(c2)OCO3)on1,-110.3*
CCOC(=O)c1ccc(NC(=O)N(CC)CC)cc1,-114.7*
Cc1nc2cc(-c3ccccc3)nn2c(C)c1CCC(=O)N1CCN(c2ccccc2)CC1,56.7
COc1ccc(C=C(c2nc3ccccc3s2)c2nc3ccccc3s2)cc1O,-281.1*
NC(=O)C1=C[C@H](C2CCCCC2)C[C@H](OCc2ccc(CO)cc2)O1,-98.3*
Cc1ccsc1/C=N/Nc1cccc(C(=O)O)c1,105.0
CCOc1cccc(C(=O)NC(=S)Nc2ccccc2)c1,-184.2*
CC1SCC(NC(=O)c2ccccc2Cl)CS1 (stereo not drawn),-101.6*
N/C(=N\OC(=O)c1ccc(Cl)cc1[N+](=O)[O-])c1cccnc1,-103.6*
CCC(C)NC(=O)Nc1ccc(Br)cc1 (stereo not drawn),-73.2*
O=C(Nc1ccc(N2CCCC2)cc1)C(Cl)c1ccccc1 (stereo not drawn),-107.8*
N=c1oc2ccccc2cc1C(=O)Nc1cccc(F)c1,-121.5*
O=C(NCCCn1ccnc1)Nc1ccc2c(c1)OCO2,-106.7*
CN(C)c1ccc(C(=O)/C=C/c2ccccc2)cc1,-158.8*
COc1ccc2cc3cc(C(=O)NC4CC4)sc3nc2c1,56.7
CCc1c(C)nc2cc(-c3ccc(OC)cc3)[nH]n2c1=O,-156.0*
CC(=O)c1cccc(NC(=O)c2cnn3ccccc23)c1,-106.3*
SMILES,aSyn UTR act
COc1ccc(NS(=O)(=O)c2cccc(C(=O)N/N=C/c3cn(-c4ccccc4)nc3-c3ccc(OC)cc3)c2)cc1,-85.1*
CCOc1ccc(C(=O)Nc2nc3ccccc3[nH]2)cc1OCC,-172.0*
CCCc1ccc(C(=O)O/N=C(\N)c2ccccn2)cc1,71.7
Cc1ccccc1OCCNC(=O)c1ccc2ccccc2n1,-148.7*
COc1ccc(OC)c(C2CC(=O)N3CN(c4ccc(C)c(Cl)c4)CSC3=C2C#N)c1 (stereo not drawn),-89.7*
CCN(CC)C(=O)Oc1ccc2c(=O)c(-c3ccccc3)coc2c1,-89.9*
O=C(Nc1cccc(NC(=O)c2cccs2)c1)c1ccc([N+](=O)[O-])o1,-69.0*
O=c1[nH]cnc2cc(-c3ccccc3)sc12,-94.5*
Cc1ccc(NC(=O)c2cnc3ccccc3n2)cc1C,-95.8*
Cc1cc(NC(=O)c2ccc(F)cc2)no1,-79.0*
CC(C)(C)c1cc(NC(=O)Nc2ccccc2)no1,-196.7*
CCOC(=O)COc1cccc2c(=O)n(CC(=O)NCc3ccc(F)cc3)ccc12,75.2
O=C(Nc1ccc(S(=O)(=O)N2CCOCC2)cc1)c1ccc([N+](=O)[O-])o1,-119.6*
COc1ccc2oc3ccccc3c(=O)c2c1,-161.5*
COC(=O)c1ccc(N2CCN(C)CC2)c(NC(=O)COc2ccc(OC)cc2)c1,-67.9*
CC(C)(C)c1ccc(-c2nc(C#N)c(NCc3ccncc3)o2)cc1,-106.6*
O=C(NCCCc1ccccn1)C1CCC(=O)N(Cc2cccc(F)c2)C1 (stereo not drawn),-116.7*
OCc1cn(-c2ccccc2)nc1-c1ccc2c(c1)OCCO2,-132.6*
COc1c(C(=O)NNC(=O)c2ccccc2)csc1Br,-82.4*
CNc1nc(N2CCc3ccccc32)ncc1F,-108.7*
Nn1c(-c2cccs2)nc2sc3c(c2c1=O)CCCC3,-149.2*
COCCCNC(=S)NNC(=S)Nc1ccccc1,-64.7*
Cc1ccc(C)c(OCc2cc(C(=O)N3CCOCC3)no2)c1,-97.2*
CCN1CCN(C(=O)c2cc(COc3ccc(C(C)=O)cc3OC)on2)CC1,-146.2*
O=C(Nc1cccc(F)c1)c1ccc2c(c1)OCO2,-149.0*
SMILES,aSyn UTR act
Cn1cc(Br)c(C(=O)NNC(=O)c2ccc(Cl)cc2)n1,-94.1*
c1ccc(CCNc2ncnc3ccccc23)cc1,-117.0*
CCOc1ccc(NC2=C(Cl)C(=O)N(Cc3ccccc3)C2=O)cc1,-119.1*
O=C(N/N=C\c1c(O)ccc2ccccc12)c1ccc(O)cc1,75.3
Cc1ccc(/C=N/NC(=O)Nc2ccccc2)o1,-79.6*
CC(C)(C)Nc1nc(Cl)nc(Nc2ccccc2)n1,-136.0*
CC(=O)c1ccc(OCc2cc(C(=O)N3CCN(c4ccccc4)CC3C)no2)cc1 (stereo not drawn),-163.3*
C=CCn1c(-c2ccc(OC)cc2)nc2ccccc21,-73.3*
Nc1c(C(=O)Nc2cccc(C(=O)O)c2)sc2nc3c(cc12)CCCC3,76.6
Cc1cc(C(=O)Nc2ccc3c(c2)CCC3)ccc1[N+](=O)[O-],-187.4*
